High-throughput results (PubChem)
RE007 growth inh = less growth of the S. pombe RE007 Vpr strain; AID 651644; Potency, µM (top dose mostly 92.2 µM), actives largely listed as inhibitors; S. pombe RE007 Vpr strain, BacTiter-Glo ATP luminescence, 24 h; 0.21% of 360,000 active; active means well fitted falling curve with a large enough effect; inconclusive means small, poorly fitted or top-dose-only effect; inactive means no such curve, though single readings can be large or run the other way; further: nearly all actives have a fitted effect of over 50% in size
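Fission yeast strain RE007, carrying one chromosomally integrated HIV-1 vpr copy, was seeded at OD 0.01 in PMG+AL medium with 23 nL pinned compound. After 24 h at 30 °C and 99% humidity, viability was read by BacTiter-Glo luminescence.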
Tb PYK inh = T. brucei pyruvate kinase inhibition; TbPYK enzyme, Kinase-Glo Plus ATP luminescence, 45 min; Potency, µM (highest dose often 76.8 µM), actives largely listed as inhibitors; 0.12% of 410,000 active; Q57TT1; further: nearly all actives have a fitted effect of over 50% in size
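Quantitative HTS: titrated library compounds versus trypanosomal pyruvate kinase in TEA buffer (pH 7.2) containing KCl, MgCl2, BSA and Tween-20. Reactions were initiated with ADP, 130 uM final. Kinase-Glo Plus luminescence was read after 45 min at RT.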
Giardia FBPA inh = inhibitors of Giardia lamblia fructose-1,6-bisphosphate aldolase; Potency, µM (doses to about 59.6 µM), usual class: inhibitors; AID 2451; purified Giardia FBPA; A8B2U2; 0.71% of 290,000 active; further: nearly all actives have a fitted effect of over 55% in size
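Giardia FBPA (40 nM reagent) was preincubated 10 min at RT with compound (up to 57.5 uM final), then substrate plus GAPDH/TPI/NAD/arsenate coupling system with diaphorase/resazurin was added; resorufin fluorescence (525/598 nm) was read after 20 min.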
LmPK inh = inhibitors of Leishmania mexicana pyruvate kinase; AID 1721; Potency, µM (top dose mostly 57.5 µM), usual class: inhibitors; purified LmPK, Kinase-Glo ATP luminescence, 1 h; 0.37% of 290,000 active; Q27686
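0.1 nM LmPK, 0.5 mM PEP, 0.1 mM ADP; 50 mM imidazole pH 7.2, 7 mM MgCl2, 50 mM KCl; 1 h RT. Kinase-Glo luminescence readout, normalized to no-enzyme (full inhibition) and uninhibited wells.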
AmpC inh detg = AmpC beta-lactamase inhibition with detergent present | 0.041% of 370,000 active | AID 485294 | Potency, µM (series often up to 114 µM), most hits filed as inhibitors | AmpC hydrolysis of nitrocefin, absorbance 480 nm, 0.01% Triton | P00811; further: nearly all actives have a fitted effect of over 25% in size
Target sequence (P00811 whole entry, looked up): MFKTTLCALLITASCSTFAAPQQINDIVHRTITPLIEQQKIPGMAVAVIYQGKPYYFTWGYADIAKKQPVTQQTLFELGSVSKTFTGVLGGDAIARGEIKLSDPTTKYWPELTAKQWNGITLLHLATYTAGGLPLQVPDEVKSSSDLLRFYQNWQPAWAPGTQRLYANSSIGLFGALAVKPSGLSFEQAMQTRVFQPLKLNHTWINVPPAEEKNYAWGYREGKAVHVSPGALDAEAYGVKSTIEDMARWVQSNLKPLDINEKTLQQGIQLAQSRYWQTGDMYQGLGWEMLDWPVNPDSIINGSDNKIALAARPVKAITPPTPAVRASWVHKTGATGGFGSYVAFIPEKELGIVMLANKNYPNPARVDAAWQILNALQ
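AmpC (5.3 nM in the dispensed reagent) in 20 mM phosphate pH 7.0 with 0.01% (detergent screen) or 0.0001% Triton X-100 was preincubated with compounds for 15 min at room temperature. Nitrocefin was then added from an 800 uM solution, and hydrolysis was followed at 480 nm.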
AmpC no deterg = blocks E. coli AmpC beta-lactamase in detergent-free assay | P00811 | Potency, µM (titrated, usually from 57.1 µM), actives largely listed as inhibitors | AmpC nitrocefin hydrolysis, absorbance 480 nm, 0.0001% Triton | 0.52% of 330,000 active; further: nearly all actives have a fitted effect of over 20% in size
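20 mM phosphate pH 7.0 + 0.01% (detergent screen) or 0.0001% Triton X-100; 5.3 nM AmpC reagent; cpd preinc 15 min RT; nitrocefin (800 uM stock) to start; A480 q20 s × 4 min; Activity was normalised to no-enzyme and no-compound control wells.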
Each line names hits and unclear results; the compound was inactive in the other large screens. Compounds with a hit are over-represented: about 1.4% of the library has one in this group of screens. Unless noted, the call rests on the fitted dose curve; in most records, active means well fitted curve in the direction sought with a large enough effect; inconclusive means small, poorly fitted or top-dose-only effect, or another doubt; inactive means no such curve, though single readings can be large; an effect the other way counts as inactive or inconclusive.

Oc1ccc(/C=N/N(c2ccccc2)c2ccccc2)cc1O	Tb PYK inh inconclusive (no result: Giardia FBPA inh)
O=S(=O)(NCc1cc(-c2ccccc2Cl)no1)c1ccc(Cl)cc1	RE007 growth inh 32µM, Tb PYK inh inconclusive
COc1ccc(-c2n[nH]c(=S)n2-c2ccc3c(c2)OCCO3)cc1OC	Tb PYK inh inconclusive, LmPK inh inconclusive
COc1ccccc1/C=C1\SC(=S)N(CCC(=O)NNC(=O)c2ccccc2O)C1=O	AmpC no deterg 16µM
CN1CCN(C(=O)c2sc(=S)n(-c3ccccc3)c2N)CC1	Tb PYK inh inconclusive, Giardia FBPA inh 5.6µM, AmpC inh detg inconclusive
CCSC1(SCC)N=C(N)C2(C#N)C(c3ccc(OC)c(OC)c3OC)C12C#N (stereo not drawn)	RE007 growth inh 5.6µM
Cc1cc(C)c(NC(=O)c2c[nH]c(=S)n2-c2ccc(F)cc2)c(C)c1	Tb PYK inh 7.9µM, LmPK inh inconclusive
CCC(=O)Oc1ccc(-c2nc(-c3cccnc3)no2)cc1	RE007 growth inh inconclusive, LmPK inh 7.9µM
COc1ccc(/C=C2\SC(=S)N(CCCC(=O)NNC(=O)c3ccccc3O)C2=O)cc1	none
COc1ccc(CCn2c(-c3ccc(Cl)cc3)n[nH]c2=S)cc1OC	Tb PYK inh inconclusive
O=C(CCN1C(=O)/C(=C/c2cccs2)SC1=S)Nc1ccccn1	none
COc1ccc(-c2cc(CNS(=O)(=O)c3ccc(NC(C)=O)cc3)on2)cc1	AmpC inh detg inconclusive (no result: Giardia FBPA inh)
O=C(/C=C/c1cccs1)N1CCc2ccccc21	Tb PYK inh inconclusive, LmPK inh 14µM (no result: RE007 growth inh)
CC(=O)c1cccc(NC(=O)CC(c2ccc(C)cc2)N2Cc3ccccc3C2=O)c1 (stereo not drawn)	none (no result: RE007 growth inh, Giardia FBPA inh, LmPK inh, AmpC no deterg)
Cc1ccc(NC(=O)c2cc(S(=O)(=O)N3CCCCC3)c[nH]2)cc1N(C)C	none (no result: RE007 growth inh, Giardia FBPA inh, LmPK inh, AmpC no deterg)
Cc1ccc(SCC(=O)c2ccc(CC(=O)O)s2)cc1	AmpC no deterg 20µM
O=C(N/N=C/c1ccccc1)c1[nH]ncc1Br	Tb PYK inh inconclusive, LmPK inh 13µM, AmpC inh detg inconclusive
COc1ccc(N2CCN(CCCNC(=O)c3nnc(Cc4ccc(F)cc4)o3)CC2)cc1	none (no result: RE007 growth inh, Giardia FBPA inh, LmPK inh, AmpC no deterg)
Cc1cccc(-n2c(-c3ccncc3)n[nH]c2=S)c1	Tb PYK inh inconclusive, LmPK inh 14µM
Cc1c(N)nc([C@@H](CC(N)=O)NC[C@H](N)C(N)=O)nc1C(=O)N[C@H](C(=O)N[C@H](C)[C@H](O)[C@H](C)C(=O)N[C@@H](C(=O)NCCc1nc(-c2nc(C(=O)NCCC[S+](C)C)cs2)cs1)[C@H](C)O)[C@H](O[C@@H]1O[C@@H](CO)[C@@H](O)[C@H](O)[C@@H]1O[C@H]1O[C@H](CO)[C@H](O)[C@H](OC(N)=O)[C@@H]1O)c1cnc[nH]1	none (no result: RE007 growth inh, Giardia FBPA inh, LmPK inh, AmpC inh detg, AmpC no deterg)
CN(C)[C@@H]1C(=O)C(C(N)=O)=C(O)[C@@]2(O)C(=O)C3=C(O)c4c(O)cccc4[C@@](C)(O)C3C[C@@H]12 (stereo partly drawn)	none (no result: Giardia FBPA inh, LmPK inh)
CC(=O)O[C@H]1C[C@@H]2CC[C@@H]3[C@H](CC[C@]4(C)[C@H](OC(C)=O)[C@@H](N5CC[N+](C)(C)CC5)C[C@@H]34)[C@@]2(C)C[C@@H]1N1CC[N+](C)(C)CC1	none (no result: RE007 growth inh, Giardia FBPA inh, LmPK inh, AmpC inh detg, AmpC no deterg)
COc1cc([N+](=O)[O-])c(OC)cc1SCc1n[nH]c(=S)n1-c1ccc(C)cc1	Tb PYK inh 2.5µM, LmPK inh inconclusive
COc1cccc(CNCCSc2nnnn2-c2ccccc2)c1OC	none (no result: RE007 growth inh, Giardia FBPA inh, LmPK inh, AmpC no deterg)
S=c1[nH]nc(-c2ccc(Cl)cc2)n1-c1cccnc1	Tb PYK inh inconclusive, LmPK inh 11µM
Cc1cc(C)c(NC(=O)C2=CCN(S(=O)(=O)c3ccc(F)cc3)CC2)c(C)c1	AmpC inh detg inconclusive
O=C(Nc1ccccc1)c1ccc(CSc2ccccn2)cc1	RE007 growth inh inconclusive, Tb PYK inh inconclusive, LmPK inh 13µM
Cc1nc2ccccc2c(=O)n1/N=C/c1ccc(O)c(O)c1O	Giardia FBPA inh 7.1µM, AmpC inh detg inconclusive (no result: RE007 growth inh)
S=c1[nH]nc(-c2ccc3c(c2)OCO3)n1-c1ccccc1	Tb PYK inh inconclusive, LmPK inh 7.1µM
Cc1ccc([N+](=O)[O-])c(-c2n[nH]c(=S)n2-c2cccc(Cl)c2)c1	Tb PYK inh 3.2µM, LmPK inh 18µM
COc1cc([N+](=O)[O-])c(OC)cc1SCc1n[nH]c(=S)n1-c1ccc(F)cc1	Tb PYK inh inconclusive, LmPK inh inconclusive
O=C1Nc2ccccc2/C1=C/c1ccc([N+](=O)[O-])cc1	none
CCN(C(=O)CSc1nc2n[nH]c(C)c2c(=N)n1-c1cccc(OC)c1)c1cccc(C)c1	none (no result: RE007 growth inh, Giardia FBPA inh, LmPK inh, AmpC no deterg)
